Test results as given in PubChem BioAssay (EPA / NIEHS).
Several values for one entry are separate records, joined by “and”; a condition that tells them apart may be missing. Equal values may be shown once. The source holds several records for some structures; these can differ, active in one and inactive in another. Activity calls are given as the source filed them. Rule for the calls: active = hit-call score of the fitted dose curve at least 0.9, where 1 is the maximum; inactive = score below 0.9.

Experiment: ATG_PBREM_CIS: Attagene CIS-FACTORIAL HepG2 Assay for human Phenobarbital-responsive Enhancer Module (PBREM) (AID 2282955)
Details: HepG2 PBREM cis-reporter, Attagene multiplexed transcription; actives raise or lower the signal
Procedure: ATG_CIS is a cell-based, multiplexed-readout assay that uses HepG2, a human liver cell line, with measurements taken at 24 hours after chemical dosing in a 24-well plate.ATG_PBREM_CIS is one of 52 assay component(s) measured or calculated from the ATG_CIS assay. It is designed to make measurements of mRNA induction, a form of inducible reporter, as detected with fluorescence intensity signals by Reverse transcription polymerase chain reaction (RT-PCR) and Capillary electrophoresis technology.Data from the assay component ATG_PBREM_CIS was analyzed into 1 assay endpoint. This assay endpoint, ATG_PBREM_CIS, was analyzed with bidirectional fitting relative to DMSO as the negative control and baseline of activity. Using a type of inducible reporter, measures of mRNA for gain or loss-of-signal activity can be used to understand the reporter gene at the transcription factor-level as they relate to the gene NR1I3. Furthermore, this assay endpoint can be referred to as a primary readout, because this assay has produced multiple assay endpoints where this one serves a reporter gene function. To generalize the intended target to other relatable targets, this assay endpoint is annotated to the nuclear receptor intended target family, where the subfamily is non-steroidal.
Human liver HepG2 cells are transiently transfected with multiple reporter transcription units (MRTUs) in 6-well plates using FuGene 6 reagent (Roche; 3 ml FuGene/1 mg DNA). The MRTU constructs are regulated by a cis-regulating element (promoter). […] A major difference between the CIS and TRANS system is that in CIS activities of endogenous TFs are measured, whereas the TRANS assay evaluates changes in activities of exogenous, chimeric NR-Gal4 proteins. […] At the end of 24 hour incubation, total RNA was isolated using TriZol reagent (Invitrogen). The isolated RNA is then reverse-transcribed using oligo(dT) primer and Mo-MLV reverse transcriptase (Invitrogen) with DNAse I (Ambion) treatment for 30 min. The one-tenth of the produced cDNA was amplified by PCR using Taq DNA polymerase (Invitrogen) and two reporter sequence-specific primers. The PCR products were fluorescently labeled by primer extension with 6-arboxyfluorescein (6-FAM) 5'-labeled reporter sequence-specific primer (2 min at 95 C, 20 s at 68 C and 10 min at 72 C) and these products were digested with 5U of HpaI (New England Biolabs) for 2h at 37 C. The fragments were purified using Qiaquick PCR columns (Qiagen), analyzed on an ABI 3130xL genetic analyzer (Applied Biosystems) with peak positions identified by using a set of X-rhodamine (ROX)-labeled MapMarker1000 molecular weight standards (BioVentures). The raw capillary electrophoresis data was processed using Attagraph software (Attagene).

Structure (SMILES)	outcome	AC50
CC(C)C(=O)OCC(C)(C)C(OC(=O)C(C)C)C(C)C (stereo not given)	inactive	–
Cc1cc2c3c(c1)C(c1ccccc1)=N[C@@H](NC(=O)c1ccncc1)C(=O)N3CC2	–	3.47 µM (active)
CCC(C)(c1ccc(O)cc1)c1ccc(O)cc1	inactive	1.17 µM (active)
Cc1ccccc1O	inactive	–
C[C@]12CCC(=O)C=C1CC[C@@H]1[C@@H]2CC[C@@]2(C)[C@H]1CC[C@]2(C)O	inactive	–
C[C@]12CCC(=O)C=C1CC[C@@H]1[C@@H]2CC[C@]2(C)C(=O)CC[C@@H]12	inactive	–
NS(=O)(=O)C(F)(F)C(F)(F)C(F)(F)C(F)(F)C(F)(F)C(F)(F)C(F)(F)C(F)(F)F	inactive	46.7 µM (active) and 33.8 µM (active)
O=C(O)C(F)(F)C(F)(F)C(F)(F)C(F)(F)C(F)(F)F	inactive	–
CCOC(=O)C(O)(c1ccc(Cl)cc1)c1ccc(Cl)cc1	inactive	–
CCOP(=S)(OCC)SCSC(C)(C)C	inactive	–
CC(c1ccc(O)cc1)(c1ccc(O)cc1)c1ccc(O)cc1	inactive	–
COc1ccc(O)c(C(C)(C)C)c1	–	25.7 µM (active)
Nc1ccc(-c2ccc(N)cc2)cc1	inactive	–
Cc1ccccc1CO[C@@H]1C[C@@]2(C(C)C)CC[C@]1(C)O2	inactive	–
CO/C=C(/C(=O)OC)c1ccccc1COc1cccc(C(F)(F)F)n1	inactive	–
O=C(NC(=O)c1c(F)cccc1F)Nc1cc(Cl)c(OC(F)(F)C(F)F)c(Cl)c1	inactive	–
Oc1ccc(C(c2ccc(O)cc2)(C(F)(F)F)C(F)(F)F)cc1	inactive	–
Clc1ccc(C(c2ccccc2Cl)C(Cl)(Cl)Cl)cc1 (stereo not given)	inactive	–

Structure (SMILES)	outcome	AC50
CCCCCCCCOC(=O)c1ccccc1C(=O)OCCCCCCCC	inactive	–
CCCCCCCCCc1ccc(O)cc1	inactive	–
O=S(=O)(O)C(F)(F)C(F)(F)C(F)(F)C(F)(F)C(F)(F)C(F)(F)F	inactive	–
CN(C)c1nc(=O)n(C2CCCCC2)c(=O)n1C	inactive	–
Nn1cnnc1	inactive	–
Oc1c(Cl)c(Cl)c(Cl)c(Cl)c1Cl	inactive	18.1 µM (active) and 7.11 µM (active)
CCC(C)(CC)c1cc(NC(=O)c2c(OC)cccc2OC)on1	–	1.43 µM (active)
Sc1ccccc1	inactive	–
CC(C)(c1ccccc1)c1ccc(O)cc1	inactive	33.4 µM (active)
CCCCCCOC(=O)c1ccccc1C(=O)OCCCCCC	inactive	–
Clc1ccc(Cl)cc1	inactive	–
CCC(=O)O[C@H]1CC[C@H]2[C@@H]3CCC4=CC(=O)CC[C@]4(C)[C@H]3CC[C@]12C	inactive	136 µM (active) and 100 µM (active)
C=CC(=O)NCNC(=O)C=C	inactive	–
O=C(N[C@H]1CN2CCC1CC2)c1cc2ccoc2cn1	inactive	–
Cc1ccccc1[N+](=O)[O-]	inactive	–
O=C(O)C(F)(F)C(F)(F)C(F)(F)C(F)(F)C(F)(F)C(F)(F)C(F)(F)C(F)(F)C(F)(F)F	inactive	–
CC(C)(O)C(=O)Nc1ccc([N+](=O)[O-])c(C(F)(F)F)c1	inactive	–
